The record followed here is ChEMBL document CHEMBL4513216, “Probing the Open Global Health Chemical Diversity Library for Multistage-Active Starting Points for Next-Generation Antimalarials” (ACS Infect Dis, 2020).

Out of some 69,000 compounds screened, about 8,600 (12%) showed an effect of 50% or more. For the sample, strong results were picked, then their nearest neighbours and some compounds at random.

This test relates to Plasmodium berghei. The experiment in a line: Screen against P. berghei liver stage (PbLuc), transformed with Luciferase, at 10uM. The format is functional, HepG2. To be noted: tested at 10 uM.
Regarding `CC(C)OCCCNC(=O)CS(=O)(=O)Cc1ccc(C(C)(C)C)cc1`, the INHIBITION was determined as -27.8%.

`CSCCC(C)NC(=O)N1CCSC(C)(C)C1` (stereo not given): the INHIBITION came out at 14.9%.

For `C=c1occc1=C1NN=C2SC(C#N)C(N)=NN21` (stereo not given), the INHIBITION is -14.8%. To `CCS(=O)(=O)N1Cc2nnn(C)c2C(COCCN(C)C)C1` (stereo not given) belongs 48.2%; to `Oc1ccc2oc3c(c2c1CN1CCOCC1)CCCC3`, -115%. The result for `O=C(c1cscn1)N1CC[C@@H]2[C@@H]1CCN2C1CCOCC1` reads -23.1%. On to `CN1CCN(C(=O)C2CCCc3[nH]ncc32)CC1` (stereo not given), for which the INHIBITION worked out at -3.12%. The result for `O=c1c(Cc2ccccc2)c(O)ccn1Cc1cccs1` reads -23.5%. To `Cc1nc(C)n(C2CCCN(C(=O)CCn3cncn3)C2)n1` (stereo not given) belongs 14.9%; to `Cc1cccc(C)c1OCC(=O)N1CCOCC1c1ncon1` (stereo not given), -53.2%.

Take `O=C(Cc1ccccc1)NCCNS(=O)(=O)C1CCCCC1`: the INHIBITION worked out at 18.2%. To `Cc1cnn(CCNCc2nnc(-c3ccccc3)o2)c1` belongs 31.3%. To `Cc1sc(N)nc1-c1ccc(Cl)cc1` belongs -7.77%; to `CC(=O)NCc1nnc2n1CCN(c1ncnc3c1CCC3)CC2`, 56.1%. To `c1coc(CN2CCO[C@@]3(CCC[C@@H]3COCc3nccs3)C2)c1` belongs 53.2%.

With `CN(C)CC(=O)N1CCCC1c1cncc(Oc2ccc(F)cc2)n1` (stereo not given), the INHIBITION is recorded as 53%. Take `CC(C)c1nn(C)c(N(C)C)c1CNCc1ccccc1CO`: the INHIBITION stood at -9.05%.

For the compound `CC(C)Nc1nc(N2CCCC2)nc2c1CN(C)CC2`, the INHIBITION was 22.4%. `COCCCNc1nc(CNC(=O)C2CCC2)cc(-c2ccco2)n1`: the INHIBITION is -3.34%. With `CNC(=O)COc1ccccc1CNC1CCc2nc(C)nn2C1` (stereo not given), the INHIBITION amounted to -24.4%.

On to `CC(C)c1nc2n(n1)CC(NCc1cc3ccccc3o1)CC2` (stereo not given), for which the INHIBITION came to 43.2%. To `O=C(c1csc(-c2ccccn2)n1)N1CCCC1Cn1cccn1` (stereo not given) belongs 38.8%; to `NC(=O)NCCC(=O)N1CCC(c2cc(Cc3ccccc3)n[nH]2)CC1`, -5.22%. The result for `CCS(=O)(=O)N1CCC2(CC1)CCn1c(-c3cnn(C)c3)cnc12` reads -65.4%. To `CCCS(=O)(=O)CCN1CCN(C(C#N)c2ccccc2)CC1` (stereo not given) belongs -4.93%. Take `CN1CCC2(CC1)Cc1ccccc1CN(C(=O)CN)C2`: the INHIBITION was 29.2%. For the compound `CC(=O)N1CCCN(C(=O)C(C)n2cncn2)CC1` (stereo not given), the INHIBITION is 10%. To `Nc1cc(CCC2CN(Cc3ccc4cc[nH]c4c3)CCO2)ccn1` (stereo not given) belongs 78.2%; to `O=C(NC1CCN(c2ccc(-c3ccccc3F)nn2)C1)c1cc[nH]n1` (stereo not given), 49.5%. To `CCCn1ncc(-c2ccnc(NC3CC(C)(C)NC(C)(C)C3)n2)c1C` belongs 80.1%. To `Cc1ccc(-c2nnc(CNC(=O)c3cccnc3)o2)cn1` belongs 30.4%; to `Cc1c(NCc2cccc(C#N)c2)cccc1S(=O)(=O)NC1CC1`, 67.5%. On to `OC(CN1CCC(c2ccn[nH]2)CC1)c1cccc(C(F)(F)F)c1` (stereo not given), for which the INHIBITION is listed as -33.9%. To `COc1ccnc(NC(=O)CSCc2cccnc2)c1` belongs 36.9%; to `CN(C)C(=O)CN1CCC2(CC1)C[C@@H](O)[C@H](c1ccccc1)NC2=O`, 22%; to `CCOCC1CN(Cc2csc(C)n2)Cc2nccn2C1` (stereo not given), 1.9%. The result for `NC(=O)C1CCN(c2nccc(-c3c[nH]nc3C3CCCCC3)n2)CC1` reads 57.5%; that for `CCc1cn[nH]c1C1CCN(c2cc(C)c3ccc(OC)cc3n2)CC1`, 71.1%; that for `C=C(C)CNC(C)c1ccc(S(C)(=O)=O)c(F)c1` (stereo not given), -13.1%. To `COCCn1cc2c(n1)C(CNCc1ccc(F)cc1)OCC2` (stereo not given) belongs 13.5%; to `Cc1cccc(N2CCN(CCC(=O)NCc3nnc[nH]3)CC2)c1`, -10.6%. As for `O=C(NCCn1cccc1)C(c1ccccc1)N1CCCC1` (stereo not given), the INHIBITION stood at 15.4%. To `Cc1cccc(-n2ncc(C(=O)NCC3CCS(=O)(=O)C3)c2C)c1` (stereo not given) belongs -33.9%; to `O=C(N[C@@H]1CCC[C@@H](n2ccnc2)[C@@H]1O)c1ccc2c(c1)CCCC2`, 38.2%; to `COc1ccc(C(C)CCNC2CCN(c3ccccn3)CC2)cc1` (stereo not given), 53.4%.

Take `COc1ccc(S(N)(=O)=O)cc1C(=O)N(C)Cc1cc(C)on1`: the INHIBITION was 51.2%. Take `COc1ccccc1N1CCN(C(=O)CCn2ccc(C)n2)CC1`: the INHIBITION is recorded as 16.2%. To `CC(C)CCc1nc(CN2CCOC(Cn3cncn3)C2)cs1` (stereo not given) belongs 36.1%; to `COC(=O)C1=NOC(Cc2cc(OC)c3c(c2)OCO3)C1` (stereo not given), 10.7%. The result for `CC(Nc1cnn(C)c(=O)c1Cl)c1ccc(F)cc1` (stereo not given) reads 65.9%. To `CSCCCN1C[C@@H]2CC[C@H]1CN(Cc1[nH]cnc1C)C2` belongs 45.8%; to `COCCOc1ccc(NC(=O)C2CC(=O)N(C(C)C)C2)cn1` (stereo not given), -21.8%; to `CC(C)n1ccnc1CN1CCCN(C(=O)CN(C)C2CC2)CC1`, 40%.

`Cc1ccc2cc(C(=O)N3CCS(=O)(=O)CC3)[nH]c2c1`: the INHIBITION is reported as 53.6%. The result for `CN(C)C(=O)N1CCCC(C(=O)N(C)CCCc2cnn(C)c2)C1` (stereo not given) reads 47.7%.
